Screening results (PubChem BioAssay)
MBNL1-CUG inh: blocks human MBNL1 binding to CUG repeat RNA; actives 0.036% (n = 280,000); Q9NR56; Potency, µM (titrated, usually from 57.5 µM), inactives show top-dose activity change, negative = inhibition, actives largely listed as inhibitors; TR-FRET MBNL1-His/biotin-(CUG)12 binding, 665/545 ratio; active = well fitted inhibition curve with a large enough effect in the signal ratio, with a control signal flat, not every such curve was filed as active; inconclusive = small, poorly fitted or top-dose-only effect, or effect the other way, or a change in a side signal; inactive = no such curve, though single readings can be large or run the other way; the % refers to the signal ratio; also: potency is read from the fitted curve at half-maximal effect; % is scaled to controls: 0 for no effect and ±100 for the full control effect
Target sequence (Q9NR56 whole entry, looked up): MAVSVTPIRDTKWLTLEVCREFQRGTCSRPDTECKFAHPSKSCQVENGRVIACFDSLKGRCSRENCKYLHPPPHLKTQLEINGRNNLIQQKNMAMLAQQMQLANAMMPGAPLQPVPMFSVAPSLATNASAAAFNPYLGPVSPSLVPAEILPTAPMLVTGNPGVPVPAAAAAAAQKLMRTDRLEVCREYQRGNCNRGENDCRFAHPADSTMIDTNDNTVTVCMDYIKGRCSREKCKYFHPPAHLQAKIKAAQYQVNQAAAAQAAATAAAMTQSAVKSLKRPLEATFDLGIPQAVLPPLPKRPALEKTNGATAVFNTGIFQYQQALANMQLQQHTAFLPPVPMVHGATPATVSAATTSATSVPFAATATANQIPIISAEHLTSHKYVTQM
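TR-FRET readout: Ex 340 nm, 665/545 nm emission ratio, normalized to buffer-only (basal) and MBNL1-(CUG)12 controls. Complex of MBNL1-His with Biotin-(CUG)12, compounds 92 nM–58 uM, incubated 60 min at room temperature.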
uPA surface inh: blocks generation of uPA at the cell surface; cell surface uPA generation assay, qHTS; Potency, µM (series often up to 38.3 µM), inactives show top-dose activity change, negative = inhibition, actives largely listed as inhibitors; actives 0.31% (n = 330,000); AID 540303; active = well fitted inhibition curve with a large enough effect; inconclusive = small, poorly fitted or top-dose-only effect; inactive = no such curve, though single readings can be large or run the other way; tested in mouse RAW 264.7 cells; also: potency is read from the fitted curve at half-maximal effect; % is scaled to controls: 0 for no effect and ±100 for the full control effect; nearly all actives have a fitted effect of over 55% in size
TCR activator: activates T cell receptor signaling; 330,000 tested, under 10 active; primary human leukocytes, anti-CD3, IL-2 HTRF, 48 h; Potency, µM (titrated, usually from 9.22 µM), inactives show at the top dose activation of IL-2 secretion, hits mostly activators; also: % of control where 0% means no effect
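Readout: HTRF IL-2, Eu-cryptate/d2 antibody pair, 320nm excitation, 665nm emission. Stimulus: a-CD3 beads, no co-stimulation. Cells: primary human leukocytes. Exposure: 48 hr with compound.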
Vif-A3F inh: blocks the Vif interaction with APOBEC3F | Potency, µM (top dose mostly 46.1 µM), without a hit: top-dose activity, negative = active | actives 0.2% (n = 390,000) | HeLa A3F-eYFP + Vif (tagged APOBEC3F with the HIV-1 protein that degrades it), YFP fluorescence increase; also: potency is read from the fitted curve at half-maximal effect; % of control where 0% means no effect; nearly all actives have a fitted effect of over 65% in size
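HeLa cells stably expressing A3F-eYFP plus Vif, plated and incubated overnight at 37 deg C, then exposed to compounds overnight at 37 deg C. Blocked degradation read as raised yellow fluorescence (Ex 488/Em 500-530).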
Chronic BCR inh: blocks chronic active B-cell receptor signaling; ABC-DLBCL IkBa-CBG/CBR reporter, luminescence ratio, 4 h; Potency, µM (series often up to 46.1 µM), for the others: at the top dose activity change, negative = inhibition, actives largely listed as inhibitors; actives 0.05% (n = 340,000); active = well fitted inhibition curve with a large enough effect in the signal ratio, with a control signal flat, not every such curve was filed as active; inconclusive = small, poorly fitted or top-dose-only effect, or effect the other way, or a change in a side signal; the % refers to the signal ratio;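 also: potency is read from the fitted curve at half-maximal effect; plate controls were basal doxycycline-induced cells for no effect and cells given 10 µM MG132 for full effect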
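TMD8 ABC-DLBCL cells carrying doxycycline-inducible green luciferase fused to IkappaBalpha plus unfused red luciferase were exposed to compounds (up to 46 uM) for 4 hrs at 37C. Activity came from the overlap-corrected green/red luminescence ratio.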
Vif-APOBEC3G blk: Vif-A3G binding inhibition; Q9HC16; HeLa A3G-eYFP + Vif (tagged APOBEC3G with the HIV-1 protein that degrades it), YFP fluorescence, overnight; Potency, µM (top dose mostly 46.1 µM), without a hit: at the top dose activity, negative = active, hits mostly inhibitors; actives 0.076% (n = 410,000); AID 602310; also: potency is read from the fitted curve at half-maximal effect; % is scaled to controls: 0 for no effect and ±100 for the full control effect; nearly all actives have a fitted effect of over 60% in size
Target sequence (Q9HC16 whole entry, looked up): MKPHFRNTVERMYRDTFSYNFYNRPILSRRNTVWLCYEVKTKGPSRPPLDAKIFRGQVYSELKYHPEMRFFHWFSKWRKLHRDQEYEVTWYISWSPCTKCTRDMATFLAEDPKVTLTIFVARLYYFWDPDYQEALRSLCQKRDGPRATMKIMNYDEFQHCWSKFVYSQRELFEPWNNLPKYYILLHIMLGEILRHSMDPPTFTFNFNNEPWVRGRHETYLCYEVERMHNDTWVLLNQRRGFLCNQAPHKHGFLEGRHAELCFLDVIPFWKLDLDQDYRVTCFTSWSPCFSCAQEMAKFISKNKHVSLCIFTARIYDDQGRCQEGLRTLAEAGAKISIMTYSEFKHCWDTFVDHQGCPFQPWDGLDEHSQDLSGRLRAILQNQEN
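HeLa cells stably expressing Vif and C-terminally eYFP-tagged A3G, seeded overnight at 37 deg C, then exposed to compound by pintool overnight at 37 deg C. Rise in yellow fluorescence (Ex 488/Em 500-530, Acumen) marks blocked Vif-driven A3G degradation.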
The depositor's hits bear a star; i = inactive; ? = inconclusive; · = no result shown; [ ] = remark or other dose. In the library only some 0.54% were active in any assay of this set; here they are far more common. Unless noted, calls follow the shape of the dose curve; as a rule, active = well fitted curve in the direction sought with a large enough effect; inconclusive = small, poorly fitted or top-dose-only effect, or another doubt; inactive = no such curve, though single readings can be large; an effect the other way counts as inactive or inconclusive.

SMILES	MBNL1-CUG inh	uPA surface inh	TCR activator	Vif-A3F inh	Chronic BCR inh	Vif-APOBEC3G blk
OCCCn1c(C2CCCN2c2nc(-c3ccc(Cl)cc3)cs2)nc2cc(Cl)c(N3CCCCC3)cc21 (stereo not given)	·	2.8%	0.5%	?	·	-5.8%
Cc1cccc2sc(NNC(=O)c3ccc(S(=O)(=O)N4CCCC(C)C4)cc3)nc12 (stereo not given)	21.9%	8.91µM*	3.3%	?	-5.2%	-21.8%
O=c1[nH]cnc2c1ccn2C1OC(CO)C(O)C1O (stereo not given)	·	3.98µM*	-0.2%	1.3%	·	-10.3%
CNCC(=O)c1c[nH]c2ccccc12	·	·	·	·	·	1.0%
Nc1nc(=S)[nH]c2n[nH]nc12	·	·	·	·	·	1.1%
CCCCCCCCCN(CCCCCCCCC)c1ccc(/C=C/c2ccnc3ccccc23)cc1	·	·	·	·	·	1.2%
CC1=C(C(=O)Nc2ccccc2)C(c2ccc(C)cc2)N=C(Nc2nc3ccccc3o2)N1 (stereo not given)	-0.9%	-11.9%	·	10µM*	0.7%	?
COc1ccc(OC)c(NC(=O)c2sc3nc(Cc4ccccc4)cc(C(F)(F)F)c3c2N)c1	-7.8%	·	-5.3%	10µM*	8.9%	-0.5%
COc1ccc(Cl)c(Cn2cnc3c(cnn3C(C)(C)C)c2=O)c1	·	·	·	·	·	-2.3%
CC(C)C/C(O)=C/c1nc2cc(Cl)ccc2oc1=O	-4.7%	1.41µM*	0.9%[46.1 µM]	-9.0%	0.6%	-1.0%
CC(=O)c1ccc2cccc3c2c1N=CN3C	?	-2.7%	-10.2%	?	-0.3%	12.6µM*
CC(C)c1cccc(-c2ccc3c(c2)S(=O)(=O)c2cccc(C(=O)NCc4ccccc4Cl)c2C3=O)c1	·	?	0.0%	11.2µM*	-0.1%	0.4%
COC(=O)c1cc(O)cc(OC)c1Oc1cc(C)cc(O)c1C(=O)O	?	0.891µM*	3.8%	-4.7%	?	-1.3%
O=C(/C=C/c1ccccc1Cl)Nc1cccc(O)c1	12.0%	4.47µM*	-1.7%	-0.8%	?	?
CCCC(=O)NC(c1ccccc1)c1ccc2cccnc2c1O (stereo not given)	24.8%	-12.9%	14.2%	-6.4%	?	?
O=C(Nc1ccccc1)O/N=C/c1ccc(F)cc1	-3.5%	7.08µM*	·	2.6%	?	-4.4%
Cc1ccc(-c2cc(-c3ccco3)c3c(N)c(C(=O)NN)oc3n2)cc1	?	6.5%	-3.1%	11.2µM*	6.5%	?
Cc1cccc(N(Cc2cc(=O)[nH]c3ccccc23)C(=O)CCl)c1	105.6%	7.08µM*	1.8%	-3.2%	?	0.2%
Cc1ccc(Cn2cnc3c(cnn3C(C)(C)C)c2=O)cc1F	·	·	·	·	·	3.6%
O=c1oc2ccccc2nc1/C=C(\O)c1ccccc1	-1.6%	2.24µM*	8.6%	12.7%	?	-8.5%
O=C1c2ccc3c4c(ccc(c24)C(=O)N1CCCCO)C(=O)N(CCCCO)C3=O	?	2.51µM*	0.7%	-18.8%	?	-25.0%
OC(Cc1ccc2ccccc2n1)c1c(Cl)cccc1Cl (stereo not given)	·	·	·	·	·	-3.7%
COc1ccccc1CNS(=O)(=O)c1ccc(-c2cnc(C3CC3)o2)cc1	2.0%	0.282µM*	12.1%	-14.4%	?	?
c1ncc2snnc2n1	·	·	·	·	·	2.7%
CC1=CN2C(=N)/C(=C/c3ccco3)C(=O)N=C2S1	?	-7.1%	8.2%[46.1 µM]	-15.8%	?	-6.6%
SMILES	MBNL1-CUG inh	uPA surface inh	TCR activator	Vif-A3F inh	Chronic BCR inh	Vif-APOBEC3G blk
O=C(Nc1ccc(F)cc1)Nc1cccc(Br)c1	·	4.6%	-0.8%	-2.4%	·	-3.3%
Cc1cc2nc(/C(C#N)=C\c3ccc(-c4ccccc4C(=O)O)o3)[nH]c2cc1C	15.0%	-8.1%	-4.3%	-319.1%	-0.4%	8.0%
CC(C)(C)n1ncc2c(=O)n(Cc3ccc(Cl)c(F)c3)cnc21	·	·	·	·	·	0.6%
CC(c1ccc(N(C)C)cc1)c1ccnc2ccccc12 (stereo not given)	·	·	·	·	·	-6.8%
Cc1ccc(CSc2nc(-c3ccc(C(C)(C)C)cc3)nc3cc(=O)[nH]n23)cc1	·	·	·	2.5%	·	10µM*
CN1c2cccc3cccc(c23)N(C)C1(C)C	11.4%	4.9%	3.1%	-2.0%	3.4%	0.7%
CC(C)(C)c1ccc(OCC(=O)Nc2ccc3c4c(cccc24)C(=O)NC3=O)cc1	-5.3%	?	4.9%	12.6µM*	?	3.5%
Cn1ccnc1Sc1nc2ccccc2nc1NS(=O)(=O)c1ccccc1	134.7%	10.0%	-4.4%	25.1µM*	?	-13.3%
Cc1cc2ccc(Cl)nc2nc1C	·	·	·	·	·	-3.2%
Cc1c(CN2CCCC(C(=O)Nc3cccc(-n4cccn4)c3)C2)cnn1C (stereo not given)	1.2%	7.94µM*	-3.4%	8.1%	1.7%	1.4%
O=C(C[N+]1(CCO)CCOCC1)c1cccs1	·	·	·	·	·	-1.0%
Cc1ccc2oc(-c3ccc(C)c(NC(=O)COc4ccccc4C)c3)nc2c1	·	·	·	·	·	0.6%
CC#CC#Cc1cccc(=O)o1	?	5.01µM*	-1.3%	-6.1%	?	-2.7%
CC(C)(C)n1ncc2c(=O)n(Cc3c(Cl)cccc3Cl)cnc21	·	·	·	·	·	1.9%
CCN(CC)c1ccc2cc(-c3nc(-c4cc5ccccc5oc4=O)cs3)c(=O)oc2c1	·	0.6%	0.1%	i	·	7.08µM*
COc1ccc(C2C(O)C(c3c[nH]c4ccccc34)=NN2C(=O)CCl)cc1 (stereo not given)	?	-4.3%	-1.8%	6.1%	?	?
C(=N\NC1=Nc2cccc3cccc1c23)/c1ccccc1	0.9%	5.3%	4.1%[46.1 µM]	?	?	-4.7%
CCOc1ccc(CSC2=NCCN2)cc1[N+](=O)[O-]	19.9%	-14.1%	-3.4%[46.1 µM]	-28.8%	?	-19.0%
C=C1C=C(C(F)F)n2ncc(C(=O)Nc3ccc(Br)cc3C(F)(F)F)c2N1	·	·	·	·	·	-2.0%
Cc1cc(NC(=O)/C(C#N)=C\c2ccc(-c3ccc(SC(F)F)cc3)o2)n(-c2ccccc2)n1	·	-1.0%	-1.1%	10µM*	·	?
CCOC(=O)c1c(NC(=O)CSc2nc3ccc(OC)cc3[nH]2)sc2c1CC(C)(C)NC2(C)C	·	-8.9%	-0.4%	25.1µM*	-4.8%	?
COc1cccc(C2CC(=O)Nc3cc4c(cc32)CCC4)c1 (stereo not given)	-5.7%	11.2µM*	12.7%	-15.3%	?	?
COc1ccc2nc3ccccc3nc2c1NC(=O)c1ccc(Cl)cc1	8.2%	-3.3%	-10.5%[46.1 µM]	11.2µM*	0.5%	-11.3%
CCOC(=O)/C(C#N)=N/Nc1ccccc1OC	·	-0.2%	1.9%[46.1 µM]	?	?	-20.3%
